This passage reports cell viability results from the supplement of paper PMC11150407.

Structures are written as SMILES. Counter-ions that a name gives are not always drawn. In all, about 2,100 compounds went through this assay and about 180 (8.6%) showed an effect of 50% or more. The sample as a whole holds a higher share of strong results than the screen did.

In the test the test system is MOLM1 and UCSD/AML1 (averaged). Briefly: cell viability relative to DMSO control (POC); higher = less growth inhibition. The note with it: 1 µM; 72 h. Here is the method:
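Primary viability screen in the 3q26 EVI1-high AML cell lines MOLM1 and UCSD/AML1 (1.5e3 cells/well, 384-well), compounds at 1 uM for 72 h. ATP CellTiter-Glo read-out given as percent of viable cells over DMSO control (POC), averaged over duplicates. DMSO was the negative control and 5 uM etoposide the positive control. This mapping covers the MicroSource Spectrum and Selleck anticancer libraries (drug names).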
One may read the cell viability as a read-out of living cells in per cent, often relative to untreated cells. For the compound `O=C(NOC[C@H](O)CO)c1ccc(F)c(F)c1Nc1ccc(I)cc1F`, the cell viability was 49.5%.
With `O=C(OCC(O)CO)c1ccccc1Nc1ccnc2cc(Cl)ccc12` (configuration not stated), the cell viability turned out to be 104%.
The same measure for `O=C(NOCC1CC1)c1ccc(F)c(F)c1Nc1ccc(I)cc1Cl`: 33.2%; for `NC(C(=O)O)C(O)C(=O)O` (stereo not drawn) [d,l-threo-3-HYDROXYASPARTIC ACID]: 129%.
For the compound `CC(=O)OC1CCC2(C)C(=CCC3C2CCC2(C)C(C(C)CCCC(C)C)CCC32)C1` (configuration not stated), the cell viability turned out to be 97.3%.
The figure for `COc1cc(O)cc(OC)c1OC` is 95.9%; for `COC(=O)/C(=C1/OC(=O)C(c2ccccc2)=C1O)c1ccccc1` it is 102%; for `Cc1cc(Nc2cc(N3CCN(C)CC3)nc(/C=C/c3ccccc3)n2)n[nH]1` it is 19.9%.
Turning to `C[C@@H](N)[C@H]1CC[C@H](C(=O)Nc2ccncc2)CC1`, the cell viability stood at 102%.
The same measure for `Cc1cc(Nc2cc(N3CCN(C)CC3)nc(Sc3ccc(NC(=O)C4CC4)cc3)n2)n[nH]1` [VX-680 (MK-0457, Tozasertib)]: 22%.
The figure for `COc1cc2oc3cc(OC)c(OC)c(CC=C(C)C)c3c(=O)c2c(OC)c1CC=C(C)C` is 104%; for `O=c1cc(-c2ccccc2)oc2cc(O)c(O)c(O)c12` it is 86%; for `CC1(C)C(O[C@@H]2OC[C@@H](O)[C@H](O)[C@H]2O)CC[C@]23CC24CC[C@]2(C)[C@@H]([C@@]5(C)CC[C@@H](C(C)(C)O)O5)[C@H](O)C[C@@]2(C)C4C[C@@H](O[C@@H]2O[C@H](CO)[C@@H](O)[C@H](O)[C@H]2O)C13` (some centres not stated) it is 91.9%.
Turning to `CC(C)[C@@H]1CC[C@@H](C)C[C@H]1OC(=O)c1ccccc1`, the cell viability was 109%.
The figure for `NC(=O)NCCC[C@H](N)C(=O)O` is 93.7%.
The figure for `C=CCCCCCCCCCCCc1ccco1` is 109%; for `Nc1cc(C(F)(F)F)c(-c2cc(N3CCOCC3)nc(N3CCOCC3)n2)cn1` it is 26.9%; for `COc1c(CC(=O)c2cc3c(cc2O)OC(C)(C)C(O)C3)ccc2c1C=CC(C)(C)O2` (configuration not stated) it is 98%.
On to `N[C@@H](C(=O)O)[C@@H](O)[C@H](O)[C@H](O)CO`, for which the cell viability is 106%.
In the case of `CCNC(=O)CC[C@H](N)C(=O)O`, the cell viability amounted to 92.2%.
The figure for `Cc1ccc(NC(=O)c2ccc(CN3CCN(C)CC3)cc2)cc1Nc1nccc(-c2cccnc2)n1` [Imatinib Mesylate] is 37.8%; for `Cc1ccc(NC(=O)c2ccc(CN3CCN(C)CC3)cc2)cc1Nc1nc(-c2cccnc2)cs1` [Masitinib (AB1010)] it is 25.7%; for `Cc1cn(-c2cc(NC(=O)c3ccc(C)c(Nc4nccc(-c5cccnc5)n4)c3)cc(C(F)(F)F)c2)cn1` [Nilotinib (AMN-107)] it is 50.6%.
With `Cc1cccc(Nc2nc(-c3ccncc3)cs2)c1`, the cell viability came out at 98.9%.
The same measure for `CO[C@H]1[C@H](O)[C@@H](O)[C@H](O)[C@H](O)[C@H]1O`: 95.8%.
As to `COc1ccc2c(=O)c(OC)c(-c3ccccc3)oc2c1`, the cell viability stood at 89.8%.
The figure for `COc1cc(-c2coc3cc(OC)c(OC)c(OC)c3c2=O)cc(OC)c1OC` is 96%; for `C=C1/C(=C\C=C2/CCC[C@]3(C)[C@@H]([C@H](C)/C=C/[C@H](C)C(C)C)CC[C@@H]23)C[C@@H](O)C[C@@H]1O` [Doxercalciferol (Hectorol)] it is 99.3%.
For `CC(=O)NCCc1ccc(O)c(-c2c(O)c(O)c3c(c2O)C(=O)c2c(cc(O)c(C(=O)O)c2C(=O)O)C3=O)c1`, the cell viability came to 102%.
The figure for `COc1cc(OC)c2c(=O)cc(-c3ccccc3)oc2c1` is 90.2%; for `C/C1=C\CCC(=O)C2CC(C)(C)C2CC1` (configuration not stated) it is 93.3%; for `Cc1cc(O)c2c(c1O)C(=O)c1c(O)cc(C)c(O)c1C2=O` it is 94.1%.
The figure for `COc1c2ccoc2cc2oc(C)cc(=O)c12` is 104%.
The same measure for `Cn1cnc2c(F)c(Nc3ccc(Br)cc3Cl)c(C(=O)NOCCO)cc21` [AZD6244 (Selumetinib)]: 15.5%.
Regarding `C#CCCCCCCCCCCCC(O)CC(O)CO` (configuration not stated), the cell viability amounted to 55.1%.
For `CC1(C)C=Cc2cc3ccc(=O)oc3cc2O1`, the cell viability was found to be 107%.
The same measure for `CN(C)CC(=O)OC[C@@H](O)[C@@H](O)[C@H](O)[C@@H](O)C(=O)O`: 108%.
The same measure for `CNCc1ccc(-c2[nH]c3cc(F)cc4c3c2CCNC4=O)cc1`: 89.1%; for `Nc1c2ccccc2nc2ccccc12`: 65%.
The same measure for `CC(C)Cn1cnc2c(N)nc3ccccc3c21` [Imiquimod]: 47.9%; for `CCCCOc1ccc(CC(=O)NO)cc1`: 115%.
On to `CCCCCCCCc1ccc(CCC(N)(CO)CO)cc1` [Fingolimod (FTY720)], for which the cell viability is 76.7%.
The same measure for `CCCCCCCCCc1ccc(OCCOCCOCCOCCOCCOCCOCCOCCOCCO)cc1`: 37.9%.
The figure for `COc1ccc2c(c1)OC1(O)COc3cc(OC)c(OC)cc3C1=C2` (configuration not stated) is 102%; for `CC1=CCc2c(cc3oc(C)cc(=O)c3c2O)OC1` it is 90.4%; for `CCC(=O)O[C@H]1CC[C@H]2[C@@H]3CCc4cc(O)ccc4[C@H]3CC[C@]12C` it is 95.4%.
The same measure for `CS(=O)(=O)Nc1ccc([N+](=O)[O-])cc1Oc1ccccc1`: 96.7%; for `COc1cc(NS(C)(=O)=O)ccc1Nc1c2ccccc2nc2ccccc12`: 12.8%; for `CC(=O)Oc1cc(C)c2c(c1C=O)Oc1c(c(C)c(OC(C)=O)c3c1C(OC(C)=O)OC3=O)OC2=O` (configuration not stated): 106%.
Turning to `CC1(C)C[C@@H]2C(=O)CC[C@H]3O[C@]3(C)CC[C@H]21`, the cell viability is 104%.
Consider `CC(=O)O[C@@H]1C=C[C@]2(C)C(C[C@@H](OC(C)=O)[C@]3(C)C4=CC(=O)O[C@H](c5ccoc5)[C@@]4(C)CCC23)C1(C)C` (some centres not stated), for which the cell viability is 94.4%.
Take `COc1ccc(-c2cc(=O)c3c(OC(C)=O)cc(OC(C)=O)cc3o2)cc1`: the cell viability is 96.9%.
The figure for `Oc1ccc([C@H]2Oc3cc(O)cc(O)c3C[C@H]2O)cc1` is 102%; for `CCCCCCc1ccc(O)cc1O` it is 98.6%.
For the compound `Nc1c2c(nc3ccccc13)CCCC2`, the cell viability was determined as 105%.
As for `CCCCCCc1ccc(O)cc1O.Nc1c2ccccc2nc2ccccc12`, the cell viability is 46.4%.
The figure for `CC(=O)O[C@@H]1CC(=O)[C@@]2(C)C(CC(=O)[C@]3(C)C2CC[C@@]2(C)[C@H](c4ccoc4)OC(=O)C4OC423)C1(C)C` (some centres not stated) is 100%.
The figure for `O=c1oc2ccccc2c(O)c1Cc1c(O)c2ccccc2oc1=O` is 98.1%; for `O=C(O)/C=C/C=C/c1ccccc1` it is 121%; for `O=C(O)/C=C/c1ccccc1` it is 105%.
The same measure for `O=C(/C=C/c1cccc(S(=O)(=O)Nc2ccccc2)c1)NO` [Belinostat (PXD101)]: 1.86%.
With `COc1ccc2c(c1)OCc1c-2oc2cc(OC)ccc12`, the cell viability was 99%.
